Compounds without any hit were thinned out: in the full panel of roughly 83,000, 20% have a hit.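 Percent growth is the endpoint: 0 to 100 indicates growth inhibition (40 means 60% inhibition), 0 means no net growth, and negative values indicate cell death.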 Values without a mark were called inactive. The source made the active and inactive calls. Rule for the calls: active = growth percent below 10; inactive = the rest.
Tested on: MDA-MB-231 breast
Assay: NCI-60 one-dose screen, 48 h (100 = growth as untreated, 0 = no growth, -100 = all killed)
Details: 10 µM unless noted

Question: `C#CCOc1ccc2ncnc(N3CCC(NC(=O)CCl)CC3)c2c1` was tested. Which growth did it give?
Answer: 96.1% [8.25 µM]

Question: With `Cc1ccc(NC(=O)/C=C/c2ccccc2)c(C(N)=O)c1` as the molecule, how does the growth read?
Answer: 52.5%

Question: With `COc1ccc(/C=C\c2cc(OC)c(OC)c(OC)c2)cc1OC(=O)c1cccc(Cn2cc(CCOC(=O)[C@H](N)Cc3cn(C)c4ccccc34)nn2)c1` as the molecule, how does the growth read?
Answer: 42.8%

Question: `O=C1c2ccccc2C(=O)c2c1ccc1[nH]c(-c3cccs3)nc21` was tested. Which growth did it give?
Answer: 70.9%

Question: How did the growth turn out when `CN1CCN(Cc2ccc(NC(=O)c3cncc(C#Cc4cncn5ccnc45)c3)cc2C(F)(F)F)CC1` was run?
Answer: 54.5%

Question: With `CC(C)(C)c1cc(/C=N\NC(=O)/C=C/C=C/c2ccc3c(c2)OCO3)c(O)c(C(C)(C)C)c1` as the molecule, how does the growth read?
Answer: 79%

Question: Which growth does the source give for `CCCc1cc(=O)n2c(C(=O)Nc3ccc(F)cc3)c(C(=O)Nc3ccc(F)cc3)sc2n1` here?
Answer: 44.2% [30 µM]

Question: With `O=C(O)COc1ccc(Cl)cc1C1CCCCC1` as the molecule, how does the growth read?
Answer: 98.5%

Question: `NC(=O)c1cc(Br)ccc1NC(=O)/C=C/c1ccccc1` was tested. Which growth did it give?
Answer: 45.3%

Question: How did the growth turn out when `Cc1nn(-c2ccc(F)cc2)c2ncnc(Oc3ccc(NC(=O)Nc4ccc(Cl)c(C(F)(F)F)c4)cc3)c12` was run?
Answer: 103%

Question: Which growth does the source give for `CSc1nc(-c2cccc(NC(=O)CCl)c2)c(C#N)c(=O)n1C` here?
Answer: 65.9%

Question: How did the growth turn out when `CCCCN(CCCC)CCCn1c(-c2ccccc2)ccc1-c1ccccc1` was run?
Answer: 22.9%

Question: How did the growth turn out when `Cc1c(/C=C/[N+](=O)[O-])ccc2c1[nH]c1ccccc12` was run?
Answer: 106%

Question: Which growth does the source give for `c1ccc(Cn2cc(-c3nc4ccccc4s3)c3cccnc32)cc1` here?
Answer: 84%

Question: `O=C(N/N=C/c1c[nH]c2ccccc12)c1cc(-c2ccccc2)on1` was tested. Which growth did it give?
Answer: 89.4%

Question: `CCCn1c(=O)[nH]c(N)c([C@H]2c3ccccc3Oc3[nH]c(=O)n(CCC)c(=O)c32)c1=O` was tested. Which growth did it give?
Answer: 81.8%

Question: How did the growth turn out when `CC(=O)O[C@H]1[C@@H]2OC(=O)C(CSc3ccccc3)[C@@H]2C[C@H]2O[C@]2(C)CC/C=C(\C)CCC[C@@H]1C` (stereo partly drawn) was run?
Answer: 14.9%

Question: How did the growth turn out when `O=C1Nc2ccc(Br)cc2C12Oc1ccccc1C1CC(c3ccc(F)cc3)=NN12` (stereo not drawn) was run?
Answer: 105%

Question: For `C=C1c2nc3ccccc3n2C=C(c2cccc(Cl)c2)N1Cc1ccc(OC)cc1`, which growth is on record?
Answer: 36.3%

Question: How did the growth turn out when `C#CC(F)(F)[C@]1(O)CC[C@H]2[C@@H]3CCC4=CC(=O)CCC4=C3[C@@H](c3ccc(C(C)=O)cc3)C[C@@]21C` was run?
Answer: 60.6%

Question: With `CC(=O)O[C@H]1CC[C@]2(C)[C@H]3CC=C4[C@@H]5CC(C)(C)CC[C@]5(C(=O)NCCNCCNCCN)CC[C@@]4(C)[C@]3(C)CC[C@H]2C1(C)C` as the molecule, how does the growth read?
Answer: -42.9% (active)

Question: Which growth does the source give for `COc1ccc(-c2cc(NC(=O)Nc3ccc4ncsc4c3)no2)cc1` here?
Answer: 103%

Question: Which growth does the source give for `CCN(CC)c1ccc(-c2cc(-c3cc(OC)c(OC)c(OC)c3)nc(N3CCOCC3)c2C#N)cc1` here?
Answer: -10.9% (active)

Question: With `CC1=CC(=NN=c2cc(C)n([O-])c(C)c2)C=C(C)[N+]1=O` as the molecule, how does the growth read?
Answer: 97.7%

Question: How did the growth turn out when `Cc1ccc2oc(=O)cc(C3c4ccc([nH]4)C(c4cc(=O)oc5ccc(C)cc45)c4ccc([nH]4)C(c4cc(=O)oc5ccc(C)cc45)c4ccc([nH]4)C(c4cc(=O)oc5ccc(C)cc45)c4ccc3[nH]4)c2c1` (stereo not drawn) was run?
Answer: -53.8% (active)

Question: How did the growth turn out when `COc1cc2c(cc1-c1c(C)noc1C)ncc1nc(C3CCOCC3)n([C@@H](C)COC(F)F)c12` was run?
Answer: 42.8%

Question: How did the growth turn out when `Cc1[nH]c(-c2cc(N)ccc2Cl)c2c1C(=O)CCCC2` was run?
Answer: 22%

Question: With `O=S(=O)(Nc1ccc(Br)c(Cl)c1)c1ccc(-c2cnc(C3CC3)o2)cc1` as the molecule, how does the growth read?
Answer: 33.6%

Question: How did the growth turn out when `C=CC(=O)Nc1cccc(-c2nc(SC)nc(NCCN3CCOCC3)c2C#N)c1` was run?
Answer: 87.9%

Tested on: RXF 393 renal
Assay: as above
Details: 10 µM unless noted

Question: With `Cc1ccc(-c2onc3c(=O)[nH]nc(-c4ccccc4)c23)cc1` as the molecule, how does the growth read?
Answer: 31.8%

Question: For `O=C1CSC(=S)N1CCc1ccc(O)cc1`, which growth is on record?
Answer: 95.9%

Question: With `CNC(=O)c1cc(Oc2ccc(NC(=O)Nc3ccc(Cl)c(OC(F)(F)F)c3)c(F)c2)ccn1` as the molecule, how does the growth read?
Answer: 82.3%

Question: How did the growth turn out when `N#C/C(=C\c1ccc(-c2ccc(Cl)c(Cl)c2)o1)c1nc(-c2ccco2)cs1` was run?
Answer: 121%

Question: Which growth does the source give for `O=S(=O)(Nc1ccc(OC(F)F)cc1)c1ccc(-c2cnc(C3CC3)o2)cc1` here?
Answer: 81.9%

Question: For `O=C1Nc2cc(-c3ccc(O)cc3)ccc2/C1=C/c1ccc[nH]1`, which growth is on record?
Answer: -27.3% (active)

Question: Which growth does the source give for `CON1C(=O)CC[C@]2(C)[C@H]3CC[C@@H]4C([C@@]5(C)CCC(=O)O5)CC[C@@]4(C)[C@]3(C)CC[C@H]2C1(C)C` (stereo partly drawn) here?
Answer: 98%

Question: Which growth does the source give for `Cn1cc(C(=O)c2nc(-c3c[nH]c4ccc(Br)cc34)no2)c2cc(F)ccc21` here?
Answer: 109%

Question: How did the growth turn out when `COc1ccc(-n2nc(C)c3c(Nc4ccc(NC(=O)Nc5cccc(C(F)(F)F)c5)cc4)ncnc32)cc1` was run?
Answer: -36% (active)

Question: For `CC(C)C1=C[C@@]23CC[C@@H]4[C@](C)(CCC[C@@]4(C)C(=O)N4CCCNCC4)[C@H]2C[C@@H]1[C@H]1C(=O)CCC(=O)[C@H]13`, which growth is on record?
Answer: 104%

Question: With `C#CCOc1ccc2ncnc(N3CCC(NC(=O)CCl)CC3)c2c1` as the molecule, how does the growth read?
Answer: 16% [8.25 µM]

Question: `Cc1ccc(NC(=O)/C=C/c2ccccc2)c(C(N)=O)c1` was tested. Which growth did it give?
Answer: -9.67% (active)

Question: With `COc1ccc(/C=C\c2cc(OC)c(OC)c(OC)c2)cc1OC(=O)c1cccc(Cn2cc(CCOC(=O)[C@H](N)Cc3cn(C)c4ccccc34)nn2)c1` as the molecule, how does the growth read?
Answer: 34.9%

Question: For `O=C1c2ccccc2C(=O)c2c1ccc1[nH]c(-c3cccs3)nc21`, which growth is on record?
Answer: 81%

Question: Which growth does the source give for `CN1CCN(Cc2ccc(NC(=O)c3cncc(C#Cc4cncn5ccnc45)c3)cc2C(F)(F)F)CC1` here?
Answer: 90.4%

Question: Which growth does the source give for `CC(C)(C)c1cc(/C=N\NC(=O)/C=C/C=C/c2ccc3c(c2)OCO3)c(O)c(C(C)(C)C)c1` here?
Answer: 94.6%

Question: For `CCCc1cc(=O)n2c(C(=O)Nc3ccc(F)cc3)c(C(=O)Nc3ccc(F)cc3)sc2n1`, which growth is on record?
Answer: 10.4% [30 µM]

Question: With `O=C(O)COc1ccc(Cl)cc1C1CCCCC1` as the molecule, how does the growth read?
Answer: 102%

Question: For `NC(=O)c1cc(Br)ccc1NC(=O)/C=C/c1ccccc1`, which growth is on record?
Answer: 39.3%

Question: `Cc1nn(-c2ccc(F)cc2)c2ncnc(Oc3ccc(NC(=O)Nc4ccc(Cl)c(C(F)(F)F)c4)cc3)c12` was tested. Which growth did it give?
Answer: 107%

Question: How did the growth turn out when `CSc1nc(-c2cccc(NC(=O)CCl)c2)c(C#N)c(=O)n1C` was run?
Answer: 63.9%

Question: For `CCCCN(CCCC)CCCn1c(-c2ccccc2)ccc1-c1ccccc1`, which growth is on record?
Answer: 82.8%

Question: How did the growth turn out when `Cc1c(/C=C/[N+](=O)[O-])ccc2c1[nH]c1ccccc12` was run?
Answer: 62.6%

Question: Which growth does the source give for `c1ccc(Cn2cc(-c3nc4ccccc4s3)c3cccnc32)cc1` here?
Answer: 115%

Question: For `O=C(N/N=C/c1c[nH]c2ccccc12)c1cc(-c2ccccc2)on1`, which growth is on record?
Answer: 97.8%

Question: For `CCCn1c(=O)[nH]c(N)c([C@H]2c3ccccc3Oc3[nH]c(=O)n(CCC)c(=O)c32)c1=O`, which growth is on record?
Answer: 98.2%

Question: `CC(=O)O[C@H]1[C@@H]2OC(=O)C(CSc3ccccc3)[C@@H]2C[C@H]2O[C@]2(C)CC/C=C(\C)CCC[C@@H]1C` (stereo partly drawn) was tested. Which growth did it give?
Answer: -53.3% (active)

Question: How did the growth turn out when `O=C1Nc2ccc(Br)cc2C12Oc1ccccc1C1CC(c3ccc(F)cc3)=NN12` (stereo not drawn) was run?
Answer: 102%

Question: `C=C1c2nc3ccccc3n2C=C(c2cccc(Cl)c2)N1Cc1ccc(OC)cc1` was tested. Which growth did it give?
Answer: 4.81% (active)

Question: Which growth does the source give for `C#CC(F)(F)[C@]1(O)CC[C@H]2[C@@H]3CCC4=CC(=O)CCC4=C3[C@@H](c3ccc(C(C)=O)cc3)C[C@@]21C` here?
Answer: 85.4%

Question: With `CC(=O)O[C@H]1CC[C@]2(C)[C@H]3CC=C4[C@@H]5CC(C)(C)CC[C@]5(C(=O)NCCNCCNCCN)CC[C@@]4(C)[C@]3(C)CC[C@H]2C1(C)C` as the molecule, how does the growth read?
Answer: 65.4%

Question: Which growth does the source give for `COc1ccc(-c2cc(NC(=O)Nc3ccc4ncsc4c3)no2)cc1` here?
Answer: 129%

Question: Which growth does the source give for `CCN(CC)c1ccc(-c2cc(-c3cc(OC)c(OC)c(OC)c3)nc(N3CCOCC3)c2C#N)cc1` here?
Answer: -9.31% (active)

Question: How did the growth turn out when `CC1=CC(=NN=c2cc(C)n([O-])c(C)c2)C=C(C)[N+]1=O` was run?
Answer: 87.8%

Question: `Cc1ccc2oc(=O)cc(C3c4ccc([nH]4)C(c4cc(=O)oc5ccc(C)cc45)c4ccc([nH]4)C(c4cc(=O)oc5ccc(C)cc45)c4ccc([nH]4)C(c4cc(=O)oc5ccc(C)cc45)c4ccc3[nH]4)c2c1` (stereo not drawn) was tested. Which growth did it give?
Answer: -87.3% (active)

Question: How did the growth turn out when `COc1cc2c(cc1-c1c(C)noc1C)ncc1nc(C3CCOCC3)n([C@@H](C)COC(F)F)c12` was run?
Answer: 59.4%

Question: For `Cc1[nH]c(-c2cc(N)ccc2Cl)c2c1C(=O)CCCC2`, which growth is on record?
Answer: 19.6%

Question: For `O=S(=O)(Nc1ccc(Br)c(Cl)c1)c1ccc(-c2cnc(C3CC3)o2)cc1`, which growth is on record?
Answer: -10.6% (active)

Question: How did the growth turn out when `C=CC(=O)Nc1cccc(-c2nc(SC)nc(NCCN3CCOCC3)c2C#N)c1` was run?
Answer: 89.7%
